Screens: PubChem, National Center for Advancing Translational Sciences (NCATS)
D3 antag = antagonists of human D3 dopamine receptor; AID 652054; 360,000 tested, 2.5% active; max response, negative = inhibition, %; P35462; D3R cells, DiscoveRx beta-arrestin luminescence, antagonist mode; hits give low values; in the data active = max response below about -50%
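Cells plated overnight at 1500 cells/well, then exposed to library compounds with dopamine controls for 90 minutes at 37 degrees C. DiscoveRx reagent added for 30–60 minutes at room temperature; luminescence read, quantitative HTS format.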
D1 antagonist = human D1 dopamine receptor antagonism | HEK293 TREx D1 cells, calcium flux, dopamine EC80; hits give low values | activity change, negative = inhibition, % at 10 µM | 360,000 tested, 3.2% active | AID 504652; in the data active = activity change below about -30%
Target sequence (P21728 whole entry, looked up): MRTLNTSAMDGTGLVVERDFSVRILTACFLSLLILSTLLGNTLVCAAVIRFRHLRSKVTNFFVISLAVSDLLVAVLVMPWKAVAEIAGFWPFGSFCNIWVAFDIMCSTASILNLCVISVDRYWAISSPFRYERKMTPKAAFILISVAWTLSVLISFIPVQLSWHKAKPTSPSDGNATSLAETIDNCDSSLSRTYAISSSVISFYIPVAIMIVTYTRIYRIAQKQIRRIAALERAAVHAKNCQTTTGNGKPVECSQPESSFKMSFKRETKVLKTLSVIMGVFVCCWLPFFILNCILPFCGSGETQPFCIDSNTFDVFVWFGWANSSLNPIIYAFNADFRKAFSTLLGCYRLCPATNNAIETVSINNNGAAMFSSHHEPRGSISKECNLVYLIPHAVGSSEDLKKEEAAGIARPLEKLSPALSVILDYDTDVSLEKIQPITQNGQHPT
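Kinetic fluorescence of a calcium dye serves as the read-out. D1-expressing Hek293 Trex cells, induced overnight at 30 C, are exposed to compound for 180 s before an EC80 dopamine addition, then read 180 s further.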
D1 potentiator = human D1 dopamine receptor positive modulation; P21728; HEK293 TREx D1 cells, calcium flux, dopamine EC20 potentiation; potentiation, % at 10 µM; 360,000 tested, 0.036% active; AID 504651; in the data active = potentiation above about 30%
D3 ag = D3 dopamine receptor (human) agonism. P35462. AID 652048. 410,000 tested, 0.58% active. D3R DiscoveRx beta-arrestin cells, luminescence, 90 min. max activation, %; in the data active = max activation above about 30%
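Agonist-mode cell screen: cells plated at 1500/well and incubated overnight at 37 °C, then exposed to library compounds for 90 min at 37 °C. Detection reagent was added for 30–60 min at room temperature, and luminescence was read.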
D1 agonist = activates the human D1 dopamine receptor; P21728; HEK293 T-REx D1 cells, calcium flux, agonist mode; activation, % at 2 µM; 360,000 tested, 1% active; AID 504660; in the data active = activation above about 30%
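Inducible HEK293 T-REx D1 cells, force-coupled to calcium signalling, were plated at 4000 cells/well with tetracycline and held overnight at 30 C. After no-wash calcium dye loading, compound-evoked calcium rise over 180 s flagged agonists.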
A number is an active result; n = inactive; u = inconclusive; x = no result shown; ! = a repeat was not active. An excerpt weighted towards active compounds, which were near 6% of everything screened.

SMILES	D3 antag	D1 antagonist	D1 potentiator	D3 ag	D1 agonist
Cc1ccc(CS(=O)(=O)CCC(=O)NCc2ccccc2Cl)cc1	n	n	n	n	43
CC(C)c1cc2c(s1)c1cnn(Cc3ccccc3F)c(=O)c1n2C	x	n	n	x	n
CC(=O)n1cc(N(C(=O)CCl)c2ccc(C)cc2)c2ccccc21	-67	n	n	n	n
O=C1C=C(c2ccc(Oc3ccccc3)cc2)C[C@@H](c2ccc(F)cc2)C1	-72.7	x	n	n	n
N#Cc1nc(-c2ccc(COc3ccc(Cl)cc3)o2)oc1N1CCCCC1	x	n	n	n	n
CC(C)C[C@H](NC(=O)CNC(=O)[C@H](Cc1ccc(O)cc1)NC(=O)[C@H](CO)NC(=O)[C@H](Cc1c[nH]c2ccccc12)NC(=O)[C@H](Cc1cnc[nH]1)NC(=O)[C@@H]1CCC(=O)N1)C(=O)N[C@@H](CCCN=C(N)N)C(=O)N1CCC[C@H]1C(=O)NCC(N)=O (stereo in doubt)	x	x	x	n	x
CC(=O)Nc1ccc(Sc2ccc([N+](=O)[O-])o2)cc1	-74	x	x	n	x
O=S(=O)(NCCc1csc(-c2ccc(F)cc2)n1)c1ccc(Cl)cc1	x	n	n	n	n
COc1ccc(Cl)cc1/C=C/c1ccc2cccc(O)c2n1	-84	n	n	n	n
COCCn1c(=S)[nH]c2cc(C(=O)N3CC(C)CC(C)C3)ccc2c1=O (stereo not given)	n	n	n	n	n
N#C/C(=C/c1ccc(N2CCCCCC2)o1)c1ccc(F)cc1	u	x	x	n	x
CCN1CCc2c(sc(NC(=O)Cc3ccccc3)c2C(=O)OC)C1	-103	n	n	n	n
COc1ccc(Cl)cc1NC(=O)c1nnn(Cc2cccc(C(F)(F)F)c2)c1N	x	n	n	n	n
Cc1ccccc1NS(=O)(=O)c1ccc(OCC(=O)N2CCCCC2)cc1	n	n	n	32.3	n
Cc1cc2c(c(=O)n1Cc1ccccc1)C1O[C@](c3ccsc3)(Cc3cc(C#N)ccc31)O2	x	n	n	x	n
COc1ccccc1C1CCN(C(=O)c2ccccc2)CC1	n	n	n	n	n
CCc1ccc(NC(=O)Cn2c(=O)n(Cc3ccc4c(c3)OCO4)c(=O)c3oc4ccccc4c32)cc1	x	n	n	n	n
COc1ccccc1N1CCN(Cc2cccc(OC)c2OC)CC1	n	-41.8	n	n	n
Cc1ccc(C2=NS(=O)(=O)N(C)C(C(=O)NC(C)c3ccccc3)=C2)cc1 (stereo not given)	n	-43.4	n	n	n
CC(C)(C)S(=O)(=O)N1C[C@H]2CC/C=C\C/C(c3ccccc3)=C\2[C@@H]1CCO	n	x	x	n	x
Nc1c(S(=O)(=O)c2ccccc2)c2nc3ccccc3nc2n1Cc1ccco1	n	n	n	n	n
Cc1ccc(OCC(O)CNC(C)c2ccccc2)cc1C (stereo not given)	n	n	n	n	32
COc1cc(CNC(=O)CSCc2nc3cccnc3n2C2CCCCC2)cc(OC)c1OC	x	n	n	n	n
O=C(Nc1ccccc1C(F)(F)F)c1ccc2oc(=O)c(S(=O)(=O)c3ccc(F)cc3)cc2c1	x	n	n	n	n
N#C/C(=C\c1c(Oc2ccc(Br)cc2)nc2ccccn2c1=O)c1nc2ccccc2s1	x	n	n	n	n
SMILES	D3 antag	D1 antagonist	D1 potentiator	D3 ag	D1 agonist
Cc1oc(-c2ccc(C(=O)NCc3ccccc3)cc2)nc1CN1CCc2ccccc21	x	n	n	n	n
O=C(Cn1c(SCCOc2ccccc2)nc2ccccc21)N1CCOCC1	x	n	n	n	n
Cc1ccccc1OCCSc1nc2ccc(NC(=O)c3ccccc3)cc2s1	x	-33	n	n	n
C/C(=N/NC(=O)c1ccco1)c1ccc(Br)s1	n	-31	n	n	n
CCCC(=O)N(c1ccc2oc(C)c(C(C)=O)c2c1)S(=O)(=O)c1ccc(C(=O)O)cc1	n	-42.4	n	n	n
COc1ccccc1OCC(=O)N(Cc1nc(-c2ccc(Cl)cc2)no1)C(C)C	n	-35.3	n	n	n
CCN(Cc1ccc2c(c1)OCO2)C(=O)CSc1nc(C)nc2sc(C)c(C)c12	n	n	n	40.2	n
CC(Cc1ccccc1)NC(=O)c1cc2ccccc2o1 (stereo not given)	n	n	n	n	48
COc1ccc(/C=C/C(=O)NC(=S)NNC(=O)Cc2cccs2)cc1OC	-72	n	n	n	n
